Compounds with a hit are over-represented: about 4.7% of the library has one in this group of screens.
D1 ag – agonists of human D1 dopamine receptor; P21728; HEK293 T-REx D1 cells, calcium flux, agonist mode; activation, % at 2 µM; actives 1% (n = 360,000); note: 0% is about no effect
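Inducible HEK293 T-REx D1 cells, force-coupled to calcium signalling, were plated at 4000 cells/well with tetracycline and held overnight at 30 C. After no-wash calcium dye loading, compound-evoked calcium rise over 180 s flagged agonists.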
D1 antag – antagonists of human D1 dopamine receptor. P21728. HEK293 TREx D1 cells, calcium flux, dopamine EC80; hits give low values. activity change, negative = inhibition, % at 10 µM. actives 3.2% (n = 360,000); in the data active = activity change below about -30%; note: % is set by controls: 0 for no effect and ±100 for the full control effect
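Calcium flux readout: force-coupled, inducible Hek293 Trex D1 line, cells induced overnight at 30 C with tetracycline, dye-loaded 30–90 min at RT. Antagonism scored against EC80 dopamine challenge given 180 s after compound.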
TRHR agonist – TRH receptor (human) agonism; P34981; TRHR cells, calcium flux fluo-8, FDSS agonist mode; activation, % at 2 µM; actives 0.18% (n = 360,000); note: 0% is about no effect
Target sequence (P34981 whole entry, looked up): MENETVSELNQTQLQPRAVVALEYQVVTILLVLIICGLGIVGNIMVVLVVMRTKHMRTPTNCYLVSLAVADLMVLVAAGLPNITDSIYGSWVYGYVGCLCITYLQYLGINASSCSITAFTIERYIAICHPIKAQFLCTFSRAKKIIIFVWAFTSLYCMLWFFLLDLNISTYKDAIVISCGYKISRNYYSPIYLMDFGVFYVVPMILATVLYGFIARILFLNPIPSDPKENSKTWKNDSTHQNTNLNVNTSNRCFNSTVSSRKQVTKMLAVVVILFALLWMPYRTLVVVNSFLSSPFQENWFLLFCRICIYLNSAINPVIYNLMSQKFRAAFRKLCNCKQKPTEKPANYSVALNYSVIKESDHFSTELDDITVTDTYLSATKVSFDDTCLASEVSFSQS
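Fluo-8-loaded TRHR cells; 10 s baseline, compound added, kinetic Ca2+ fluorescence read 1/s, agonist mode.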
TRHR enhancer – allosteric enhancers of human TRH receptor. enhancement, % at 2 µM. TRHR cells, fluo-8 calcium fluorescence, EC20 TRH enhancement. actives 0.66% (n = 360,000). P34981. AID 493056; in the data active = enhancement above about 30%; note: 0% is about no effect
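Enhancer read-out: after compound pinning and an initial kinetic agonist-mode read, an EC20 of TRH (10 nM final) was injected and fluo-8 calcium signal (Ex 480/Em 530) followed at 1 s/cycle for 100 cycles in TRHR-expressing cells.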
D1 potentiator – enhances dopamine response at the human D1 receptor | HEK293 TREx D1 cells, calcium flux, dopamine EC20 potentiation | potentiation, % at 10 µM | actives 0.036% (n = 360,000); in the data active = potentiation above about 30%; note: 0% is about no effect
Starred values were filed as active, the others as inactive; nt = no result given. Cut-off read from the data, not from the text of the source, unless noted: active = activation above about 30%; inactive = the rest.

SMILES	D1 ag	D1 antag	TRHR agonist	TRHR enhancer	D1 potentiator
CCOC(=O)C1=C(CNCCOc2ccc(OC)cc2)NC(=O)NC1c1ccc2c(c1)OCO2 (configuration not stated)	9	-33*	0	7	-3
COc1cc(OC)cc(-n2c(=O)[nH]c3cc(C(=O)NCCc4ccc(C)cc4)ccc3c2=O)c1	5	5	0	3	2
CCOC(=O)c1noc2ncn(CC(=O)Nc3ccccc3OC)c(=O)c12	4	9	0	2	-1
Cn1cccc1-c1cc2n(n1)CCC(=O)N2CCCC(=O)NCc1cccc(Cl)c1	0	1	-1	-2	-1
CC(C)CC(=O)NC(NC(=S)Nc1sc2c(c1C#N)CCCC2)C(Cl)(Cl)Cl (configuration not stated)	13	-32*	0	-6	-7
O=C(CCCCCCC(=O)c1ccccc1)c1ccccc1	2	-32*	0	-10	-1
S=C1NCCc2ccc(Cl)cc2C1c1ccccc1 (configuration not stated)	5	3	0	-11	-6
O=S1(=O)c2ccccc2N(Cc2ccccc2)c2ccccc21	6	-9	-1	13	-4
CCCCCCc1cc2cc(S(=O)(=O)c3ccc(F)cc3)c(=O)oc2cc1O	23	-13	17	7	-4
CC1CCCN(CC(O)COc2ccc(Cl)cc2)C1 (configuration not stated)	7	10	2	4	-1
COc1ccc(-c2nc3cc(NC(=O)COc4ccc(F)cc4)ccc3o2)cc1	1	-5	1	10	-1
Cc1ccc(C(CNS(=O)(=O)c2ccc(Cl)cc2)N2CCN(C)CC2)cc1 (configuration not stated)	43*	-34*	1	0	-10
CN(C)S(=O)(=O)c1cccc(COC(=O)c2cc([N+](=O)[O-])ccc2N2CCOCC2)c1	4	-39*	0	-7	-2
COC(=O)c1ccc(NC(=O)c2cc(=O)c3ccc(C)cc3o2)cc1	0	-2	-1	7	-1
CCCCOC(=O)c1ccc(O)cc1	-4	7	0	-1	-3
CC(=O)c1ccc(NC(=O)/C=C/c2ccc(C)cc2)cc1	4	-9	0	-3	-5
CCOc1ccc(-n2nc3cc(C)c(N)cc3n2)cc1	0	-30*	1	-6	-3
CCCc1nnc2n1N=C(c1ccc(OC)c(OC)c1)CS2	-1	8	-1	34*	6
O=C(COc1ccccc1)N1CCN(C(=O)c2cccs2)CC1	1	-3	0	2	-4
O=C(NCCNC(=O)c1ccccc1O)c1ccccc1O	2	-3	1	0	-1
COC(=O)C1=C(C)Nc2nc(SCc3ccccc3)[nH]c(=O)c2C1c1cccs1 (configuration not stated)	0	39	0	0	-1
CCSC1=NSC2=NC(=O)/C(=C\c3coc4ccccc4c3=O)C(=N)N12	325*	-43*	179*	52*	4
COc1ccc(-c2[nH]c(-c3ccc(Cl)cc3)nc2SCC(=O)Nc2nccs2)cc1	0	-32*	0	-8	-5
CC(C)C(=O)Nc1ccc(C(=O)Nc2ccc(S(=O)(=O)N3CCOCC3)cc2)cc1	6	1	1	-4	-7
Cc1cccc(N2CCN(S(=O)(=O)c3ccc4[nH]c(=O)ccc4c3)CC2)c1C	13	-35*	0	-1	-7
SMILES	D1 ag	D1 antag	TRHR agonist	TRHR enhancer	D1 potentiator
Cc1ccc(-n2nc(C)c3c(C(F)(F)F)cc(-c4cccnc4)nc32)cc1C	0	-50*	1	0	1
O=C(CCCc1ccccc1)Nc1cccc([N+](=O)[O-])c1	14	-37*	0	-9	-11
COCCn1c(C)cc(O)c(C(c2ccccc2)N2CCN(CCO)CC2)c1=O (configuration not stated)	-2	9	-1	-5	-5
Cc1[nH]c2ccccc2c1/C=N/Nc1ccc(F)cc1F	0	-6	1	5	-2
CN1CCc2cccc3c2C1Cc1ccc(O)c(O)c1-3 (configuration not stated)	48*	-75*	0	-6	-8
O=C(Nc1ccc(N2CCN(C(=O)c3ccco3)CC2)cc1)c1ccc(Br)cc1	0	-32*	0	-7	-11
Cc1cc(C)c(C#N)c(SCCN2CCOCC2)n1	0	-31*	0	-3	-3
CC(=O)c1ccc(NC(=O)Nc2ccc(Br)cc2C)cc1	21	-35*	0	3	-11
O=C(Cc1ccc(Cl)cc1)NC(=S)Nc1ccccc1N1CCOCC1	34*	-34*	3	4	12
CCN(c1ccccc1)S(=O)(=O)c1ccc(Cl)c(C(=O)N(CC2CCCO2)C2CCS(=O)(=O)C2)c1 (configuration not stated)	6	-36*	-1	-7	-3
Cc1ccc(-c2noc(C3CCCN(C(=O)c4cccc(F)c4)C3)n2)cc1 (configuration not stated)	11	-31*	1	-3	1
CCOC(=O)N1CCN(S(=O)(=O)N2CCCC(C(=O)NCCc3ccc(Cl)cc3)C2)CC1 (configuration not stated)	5	-41*	0	-2	-3
Cc1cccc(NC(=O)c2cccc(OC(=S)N3CCOCC3)c2)c1C	2	-32*	-1	-5	-4
O=C(CC(=O)c1c(F)cccc1Cl)c1ccccc1O	-1	16	-1	9	16
CCOC(=O)COc1ccccc1C1C(C(=O)OC)=C(C)NC2=C1C(=O)c1ccccc12 (configuration not stated)	-2	-7	-1	7	-1
O=C(CCC1CCCC1)NCCS(=O)(=O)N1CCN(c2ccc(F)cc2)CC1	1	0	-1	-9	-5
O=C(Nc1nc(-c2ccccc2)nc2ccccc12)c1ccc(F)cc1	2	-58*	1	-5	-7
O=C(Cn1nc(Cc2ccncc2)c2ccccc2c1=O)Nc1cccc(C(F)(F)F)c1	-1	-2	-1	2	3

Bioassay records (PubChem)
